Most compounds without a hit are left out; they make up all but 2.3% or so of the library.
POLH inh: qHTS for Inhibitors of Polymerase Eta. DNA polymerase eta (Homo sapiens), Q9Y253. recombinant Pol eta, fluorescent DNA replication assay. Potency, µM (series often up to 114 µM), most hits filed as inhibitors. hit rate 1.2% among 390,000
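Pol eta at 10 nM preincubated with compounds 15 min at room temperature; reaction started with fluorescent substrate (50 nM final) and read kinetically at 0 and 10 min.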
POLB inh: qHTS Assay for Inhibitors of DNA Polymerase Beta | hit rate 1.3% among 340,000 | AID 485314, 2010 | Pol beta primer extension/strand displacement, fluorescence kinetic | Potency, µM (highest dose often 114 µM), hits mostly inhibitors
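Preincubation: enzyme (10 nM) with compound, 15 min, RT. Reaction: substrate added to 50 nM final. Reads: 0 and 10 min. Analysis: normalized, Hill fit.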
WRN inhibitor: qHTS for Inhibitors of WRN Helicase; Bifunctional 3'-5' exonuclease/ATP-dependent helicase WRN (Homo sapiens), Q14191; WRN helicase unwinding, fluorescent forked duplex, kinetic; Potency, µM (top dose mostly 114 µM), most hits filed as inhibitors; hit rate 0.46% among 360,000; AID 651768, 2012; also: nearly all actives have a fitted effect of over 55% in size
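Fluorescence dequenching readout, ex 525 nm/em 598 nm, kinetic mode: forked duplex DNA (100 nM final) with adjacent fluorophore and quencher unwound by WRN (20 nM final) with 2 mM ATP. Compound preincubation 15 min, room temperature.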
POLK inh: qHTS for Inhibitors of Polymerase Kappa | DNA polymerase kappa (Homo sapiens), Q9UBT6 | purified Pol kappa, fluorescent DNA synthesis assay, 10 min | Potency, µM (highest dose often 107 µM), usual class: inhibitors | hit rate 0.53% among 400,000
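50 nM final substrate added after 15 min RT preincubation of 10 nM Pol kappa with compound; fluorescence read at 0 and 10 min.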
Pol iota inh: qHTS for Inhibitors of Polymerase Iota; DNA polymerase iota (Homo sapiens), Q9UNA4; Pol iota fluorescent replication assay, 10 min; Potency, µM (titrated, usually from 115 µM), actives largely listed as inhibitors; hit rate 1% among 390,000
Target sequence (Q9UNA4 whole entry, looked up): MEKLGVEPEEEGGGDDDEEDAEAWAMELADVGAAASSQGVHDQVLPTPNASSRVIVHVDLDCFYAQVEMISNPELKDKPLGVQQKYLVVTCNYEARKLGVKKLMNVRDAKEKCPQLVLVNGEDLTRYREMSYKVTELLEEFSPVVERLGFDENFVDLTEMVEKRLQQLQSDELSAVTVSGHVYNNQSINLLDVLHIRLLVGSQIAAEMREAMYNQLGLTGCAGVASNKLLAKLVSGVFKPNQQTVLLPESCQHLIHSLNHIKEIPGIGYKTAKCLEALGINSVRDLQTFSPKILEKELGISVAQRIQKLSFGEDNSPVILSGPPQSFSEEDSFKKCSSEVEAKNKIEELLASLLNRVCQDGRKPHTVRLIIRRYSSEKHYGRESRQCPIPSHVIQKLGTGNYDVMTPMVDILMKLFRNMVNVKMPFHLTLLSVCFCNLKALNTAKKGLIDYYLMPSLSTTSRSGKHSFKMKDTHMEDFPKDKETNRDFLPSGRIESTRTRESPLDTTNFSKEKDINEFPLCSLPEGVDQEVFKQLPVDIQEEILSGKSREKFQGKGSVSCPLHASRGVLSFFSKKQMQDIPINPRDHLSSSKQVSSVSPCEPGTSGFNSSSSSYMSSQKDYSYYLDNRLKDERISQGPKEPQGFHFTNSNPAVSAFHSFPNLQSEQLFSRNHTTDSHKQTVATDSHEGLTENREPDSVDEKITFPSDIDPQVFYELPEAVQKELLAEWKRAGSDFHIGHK
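Pol iota at 10 nM preincubated 15 min with compounds at room temperature; reaction started with fluorescent substrate, 50 nM final. Fluorescence read kinetically at 0 and 10 min; buffer-only wells as negative control.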
A number is an active result; . = inactive; ? = inconclusive; / = not tested or not shown; [ ] = dose if it differs, or a comment. Calls follow the shape of the dose curve; as a rule, active = well fitted curve in the direction sought with a large enough effect; inconclusive = small, poorly fitted or top-dose-only effect, or another doubt; inactive = no such curve, though single readings can be large; an effect the other way counts as inactive or inconclusive.

SMILES	POLH inh	POLB inh	WRN inhibitor	POLK inh	Pol iota inh
S=c1[nH]nc(-c2ccccn2)n1/N=C/c1ccc(Cl)c(Cl)c1	.	.	.	.	.
Cc1ccc(C2=NOC(=O)/C2=C\C=C\c2ccccc2)cc1	89µM	?	35µM	.	?
CC(=O)NC1=NN(C(C)=O)C(C)(c2ccccc2)S1 (stereo unspecified)	.	7.1µM	.	.	.
Cc1nn2c(=O)cc(COC(=O)c3ccccc3NC(=O)C(C)C)nc2s1	79µM	.	/	.	.
CCN(CC)c1ccc(NC(=O)Cn2cc3c(n2)CCCC3)c(C)c1	.	.	/	.	.
Cn1ncc(C(=O)N2CCN(c3ccc(F)cc3)CC2)c1C1CCN(C(=O)OC(C)(C)C)CC1	.	.	/	.	.
CC1OC(CC(=O)O)CC2=C1C(=O)c1c(O)cccc1C2=O (stereo unspecified)	25.1µM	/	11.2µM	.	3.16µM
Cc1ccc(C2=NC(c3ccccc3)=Nc3ccc(Cl)cc3N2)cc1	/	.	/	.	.
O=C(CSc1ncnc2scc(-c3ccccc3)c12)N1CCN(Cc2ccc3c(c2)OCO3)CC1	?	16µM	.	.	?
CCc1nnc(N/N=C/c2c(Cl)cccc2Cl)n1N	.	.	.[11.6 µM]	.	13µM
Cc1oc(-c2ccc(Cl)cc2)cc1-c1nn2c(-c3ccco3)nnc2s1	/	20µM	/	/	/
O=C(Nc1cccc(-c2nc3cccnc3s2)c1)C1c2ccccc2Oc2ccccc21	8.9µM	.	.[11.6 µM]	.	.
CC(C)c1ccc(/C=C2\C(=N)N3N=C(CC(=O)N4CCCCC4)SC3=NC2=O)cc1	.	.	.[11.6 µM]	?	20µM
Cc1ccc(-c2csc(NC(=S)NC(=O)/C=C/c3ccco3)n2)cc1	.	.	.	?	50µM
Cc1c(Cl)cnc(NC(=O)COC(=O)C(NC(=O)c2ccco2)C(C)C)c1Cl (stereo unspecified)	89µM	45µM	.	.	?
CN1/C(=C/c2cc[n+](C)c3ccccc23)C=Cc2ccccc21	.	32µM	28µM	.	.
NC(=O)C[C@@H]1NC(=O)[C@H](CCC(=O)O)NC(=O)c2cc([N+](=O)[O-])cc(I)c2OCC[C@@H](C(N)=O)NC1=O	35µM	.	.	?	.
CSc1ccc(-c2nc3cccc(C)n3c2Nc2ccc3c(c2)OCO3)cc1	.	.	/	.	.
COc1ccc(-n2c(C)cc(/C=C3\C(=N)N4N=C(CC(=O)N5CCOCC5)SC4=NC3=O)c2C)cc1	32µM	0.89µM	.[11.6 µM]	?	50µM
O=C(O[C@H]1CN2CCC1CC2)N1CCc2ccccc2[C@@H]1c1ccccc1	/	/	/	.[19.4 µM]	/
NS(=O)(=O)c1ccc(CCNC(=O)CCC(=O)c2cccs2)cc1	89µM	/	.[11.6 µM]	.	.
CCN(c1ccccc1)c1nc(N)nc(C#N)n1	/	/	/	.	.
O=C(O)c1cc(NS(=O)(=O)c2ccc(NC3CCCCC3)c([N+](=O)[O-])c2)cc(C(=O)O)c1	45µM	.	.[11.6 µM]	.	.
CC(=O)OCC(NC(=O)C1CCCN1C(=O)OC(C)(C)C)C1OC(n2ccc(=O)[nH]c2=O)C(OC(C)=O)C1OC(C)=O (stereo unspecified)	/	/	/	.	.
O=C(C[n+]1c2ccccc2cc2ccccc21)c1ccc(F)cc1	/	/	/	.	.
SMILES	POLH inh	POLB inh	WRN inhibitor	POLK inh	Pol iota inh
Cc1ccc2nc(Cl)c(C3CC(c4cccs4)=NN3C(=O)CCCC(=O)O)cc2c1 (stereo unspecified)	.	.	.	.	?
C=CCn1c(N)c(C(=O)OCCC)c2nc3ccccc3nc21	.	.	.	.	.
COc1ccc(S(=O)(=O)c2cnc(SCC(=O)Nc3cc(F)ccc3C)[nH]c2=O)cc1Cl	?	50µM	/	.	.
CC(=O)OCC(=O)N1N=C(c2ccc3ccccc3c2)CC1c1ccccc1 (stereo unspecified)	.	.	.	.	.
Cc1c(C2(c3cc(C(C)C)c(O)c(Br)c3C)OS(=O)(=O)c3ccccc32)cc(C(C)C)c(O)c1Br	/	/	/	.	?
CCn1c2ccccc2c2nnc(SCc3ccc(C(=O)OC)o3)nc21	.	35µM	.	.	.
CCc1ccc(-n2nnc(-c3nsc(NC(=O)c4ccccc4Cl)n3)c2C)cc1	.	?	/	.	.
O=C1c2ccccc2C(=O)N1/N=C/c1ccc(O)c(O)c1O	1.6µM	?	8.9µM	1.4µM	?
Cn1c2ccccc2c2cc(/C=N/NC(=O)c3ccc(N)cc3)ccc21	?	10µM	.	?	?
CN(C)c1ccc(/C=C/c2ccnc3cc(Cl)cc(Cl)c23)cc1	/	/	/	.	.
COc1ccc(N2C(=O)c3ccccc3NC2c2ccc(OC)c(COc3ccc(NC(C)=O)cc3)c2)cc1 (stereo unspecified)	/	/	/	.	.
Cc1c(C(=O)N/N=C/c2ccc(-c3ccccc3[N+](=O)[O-])o2)sc(N)c1C#N	14µM	.	?	.	56µM
CC1CCN(CC(=O)Nc2ccc(S(=O)(=O)N3CCC(C)CC3)cc2)CC1	.	.	?	.	.
Cc1cc(C)cc(N2C(=O)C=CC2=O)c1	.	/	20µM	.	.
CN(C)C1CCN(CCCOc2ccc(-c3ccc(C#N)cc3)cc2)C1 (stereo unspecified)	/	/	/	.	/
CCc1cccc(C)c1Nc1c(-c2ccc(SC)cc2)nc2sccn12	.	.	/	.	.
Cc1ccccc1NC(=O)c1nc(S(=O)(=O)Cc2ccccc2F)ncc1Cl	/	/	/	.	.
CCOC(=O)CNS(=O)(=O)c1cc(-c2nnc(Nc3cccc(O)c3)c3ccccc23)ccc1C	.	.	/	?	89µM
CCN1CCN(C(=O)/C=C/c2ccc(C(C)C)cc2)CC1	.	/	.	.	.
Cc1cc(-n2nnc3ccccc32)nc2ccccc12	.	.	.	.	89.1µM
O=C(OCc1cc(=O)n2nc(-c3cccs3)sc2n1)c1cccc(Cl)c1	.	40µM	/	.	?
Cc1cccn2c(=O)cc(COc3cccc(NC(=O)COc4ccccc4)c3)nc12	.	.	/	.	.
Cc1nc2ccccn2c1C(=O)N/N=C/c1ccc(CNC(=O)C(=O)Nc2ccccc2)o1	?	?	.	.	89.1µM
CCc1ccccc1Nc1nn2c(=O)c3ccc(C(=O)NC4CCC(C)CC4)cc3nc2s1 (stereo unspecified)	.	.	/	.	.
CS(=O)(=O)NN1C(=O)c2ccccc2NC1c1cccc(O)c1 (stereo unspecified)	.	.	.	.	.
CCOC(=O)c1c(-c2ccco2)csc1NC(=O)COC(=O)c1cnccn1	22µM	/	.	?	22µM
C=CCNC(=O)[C@@H]1CSC2c3ccc(OC)c(OC)c3C(=O)N21 (stereo partly specified)	?	.	.	.	40µM
COc1ccc(Br)cc1C(=O)NC(=S)Nc1ccc(Cl)c(C(=O)O)c1	?	.	.	.	?

Assay outcomes (PubChem)
